Results reported in PubChem BioAssay AID1159580 (chemical genetic matrix, 2015).
Several values for one entry are separate records, joined by “and”; a condition that tells them apart may be missing. Equal values may be shown once. Screen size: about 5,500 compounds; about 2,000 (36%) were called active. Another 18% or so got no clear call; they are omitted. Cut-off read from the data, not from the text of the source: active = normalized growth mostly below about 0.91 (no sharp cut-off); inconclusive = no clear call, values can overlap the other calls; inactive = mostly above about 0.92. The list shows a part of the results.

Assay: chemical genetic growth profiling, strain panel (AID 1159580);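 note: tested at 20 µM; growth read once vehicle control cultures reached saturation at 30 °C; 1 = growth at the plate median or of vehicle wells; lower values mean less growth of the strain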
Conditions: S. cerevisiae deletion strains, growth OD

Measured: normalized growth

O=c1cc(-c2ccc(O)cc2)oc2cc(O[C@@H]3O[C@H](CO)[C@@H](O)[C@H](O)[C@H]3O[C@@H]3OC[C@](O)(CO)[C@H]3O)cc(O)c12
inactive: locus YAL013W, strain DEP1, hits give low values 1.01 | locus YAL021C, strain ccr4, hits give low values 0.998 | locus YAL026C, strain drs2, hits give low values 1 | locus YAL030W, strain snc1, hits give low values 1 | locus YBL061C, strain skt5, hits give low values 1.02 | locus YBR009C, strain hhf1, hits give low values 1.01 | locus YBR021W, strain FUR4, hits give low values 0.99 | locus YBR023C, strain chs3, hits give low values 1.01 | locus YBR171W, strain sec66, hits give low values 0.982 | locus YBR229C, strain ROT2, hits give low values 1.01 | locus YBR231C, strain swc5, hits give low values 1.01 | locus YBR279W, strain paf1, hits give low values 1.01 | locus YCL011C, strain gbp2, hits give low values 1.01 | locus YCL016C, strain dcc1, hits give low values 1 | locus YCL029C, strain bik1, hits give low values 0.985 | locus YCL061C, strain MRC1, hits give low values 1.01 | locus YCL069W, strain vba3, hits give low values 0.994 | locus YCR088W, strain abp1, hits give low values 0.998 | locus YDL005C, strain med2, hits give low values 1 | locus YDL035C, strain GPR1, hits give low values 1.01 | locus YDL040C, strain nat1, hits give low values 0.997 | locus YDL074C, strain BRE1, hits give low values 1.02 | locus YDL101C, strain DUN1, hits give low values 1.02 | locus YDL134C, strain PPH21, hits give low values 1.03 | locus YDL185W, strain tfp1, hits give low values 0.981 | locus YDL192W, strain arf1, hits give low values 0.998 | locus YDR001C, strain nth1, hits give low values 1 | locus YDR069C, strain doa4, hits give low values 1.01 | locus YDR101C, strain arx1, hits give low values 0.963 | locus YDR137W, strain rgp1, hits give low values 1.01 | locus YDR159W, strain sac3, hits give low values 1.01 | locus YDR162C, strain NBP2, hits give low values 1.03 | locus YDR195W, strain ref2 0.991 | locus YDR297W, strain sur2, hits give low values 1.01 | locus YDR318W, strain mcm21, hits give low values 1.01 | locus YDR334W, strain swr1, hits give low values 1.01 | locus YDR335W, strain msn5, hits give low values 1.01 | locus YDR388W, hits give low values 0.981 | locus YDR392W, strain spt3, hits give low values 1.01 | locus YDR502C, strain sam2, hits give low values 0.993 | locus YEL003W, strain gim4, hits give low values 1.01 | locus YEL037C, strain rad23, hits give low values 0.999 | locus YEL061C, strain CIN8 (second series), hits give low values 1 | locus YEL061C, strain CIN8, hits give low values 1.01 | locus YER015W, strain faa2, hits give low values 1.01 | locus YER016W, strain bim1, hits give low values 1.01 | locus YER110C, hits give low values 0.984 | locus YER111C, strain swi4, hits give low values 1 | locus YER155C, strain BEM2 (second series), hits give low values 1.02 | locus YER155C, strain BEM2, hits give low values 1.01 | locus YER167W, strain BCK2, hits give low values 1.01 | locus YFR010W, strain ubp6, hits give low values 1.02 | locus YGL078C, strain dbp3, hits give low values 0.997 | locus YGL086W, strain mad1, hits give low values 0.984 | locus YGL167C, strain pmr1, hits give low values 1.01 | locus YGL173C, strain kem1, hits give low values 1.02 | locus YGL227W, strain vid30, hits give low values 0.994 | locus YGL240W, strain doc1, hits give low values 1.01 | locus YGL248W, strain PDE1, hits give low values 1.05 | locus YGL253W, strain hxk2, hits give low values 0.998 | locus YGR135W, strain pre9, hits give low values 0.989 | locus YGR252W, strain gcn5, hits give low values 1.04 | locus YHR013C, strain ard1, hits give low values 0.988 | locus YHR027C, strain rpn1, hits give low values 1.01 | locus YHR030C, strain SLT2, hits give low values 1.01 and 0.992 | locus YHR079C, strain IRE1 (second series), hits give low values 0.982 | locus YHR079C, strain IRE1, hits give low values 0.983 | locus YHR094C, strain hxt1, hits give low values 0.984 | locus YHR129C, strain ARP1, hits give low values 1.01 | locus YHR142W, strain chs7, hits give low values 1.01 | locus YHR200W, strain rpn10, hits give low values 0.995 | locus YIL066C, strain RNR3, hits give low values 1.02 | locus YIL073C, strain SPO22, hits give low values 1.01 | locus YIL125W, strain kgd1, hits give low values 0.989 | locus YIR030C, strain dcg1, hits give low values 1 | locus YJL092W, strain hpr5, hits give low values 1 | locus YJL095W, strain BCK1 (second series), hits give low values 1.01 | locus YJL095W, strain BCK1, hits give low values 1.06 and 1.01 | locus YJL115W, strain asf1, hits give low values 0.99 | locus YJL129C, strain trk1, hits give low values 0.998 | locus YJL134W, strain LCB3, hits give low values 1.01 | locus YJL154C, strain vps35, hits give low values 1 | locus YJL164C, strain tpk1, hits give low values 1.02 | locus YJL166W, strain qcr8, hits give low values 1.01 | locus YJL168C, strain set2, hits give low values 0.994 | locus YJL187C, strain SWE1 (second series), hits give low values 1.02 | locus YJL187C, strain SWE1, hits give low values 1.01 | locus YJR043C, strain POL32, hits give low values 1.03 | locus YJR066W, strain TOR1, hits give low values 0.982
